20 compounds from PubChem BioAssay AID1259421 (Broad Institute, 2018) can be followed below.

The structures appear in SMILES notation. Where “and” joins values, the source holds several entries; their conditions need not be identical. Equal entries are not always repeated. Out of some 6,400 compounds screened, about 610 (9.5%) were called active. Cut-off read from the data, not from the text of the source: active = activity change below about -70%; inconclusive = no clear call, values can overlap the other calls; inactive = above that. Only a selection was taken, and actives are over-represented in it overall. Where a structure was tested more than once in an assay, its records may differ in their call.

This test is described as follows: T. gondii ME49Luc in HeLa cells, luciferase assay, 72 h, no IFN-y (AID 1259421). The conditions noted are these: stronger effect = lower value, concentration not given here.
For the compound `CC(C)n1nc(-c2ccc3oc(N)nc3c2)c2c(N)ncnc21`, the activity change, negative = inhibition was -74.3% (active).

As for `COc1ccc(-c2nc3ccc(C4=NNC(=O)CC4C)cc3[nH]2)cc1` (stereo not given), the activity change, negative = inhibition is 21.8% (inactive). For `CCc1c(Cl)c(O)c(Cl)c(O)c1C(=O)O[C@H]1[C@H](O)[C@H](OC)[C@H](OCC2=C/C=C/C[C@H](O)/C(C)=C\[C@H](CC)[C@H](O[C@@H]3OC(C)(C)[C@@H](OC(=O)C(C)C)[C@H](O)[C@H]3O)/C(C)=C\C(C)=C\C[C@H]([C@@H](C)O)OC2=O)O[C@@H]1C` the value was 16.6% (inactive); for `Oc1cc(O)c2c(c1)O[C@H](c1ccc(O)c(O)c1)[C@H](O)[C@H]2c1c(O)cc(O)c2c1O[C@H](c1ccc(O)c(O)c1)[C@@H](O)C2`, -71.6% (active); for `Cn1cnc2c(NCc3ccccc3)nc(NCCO)nc21`, 10.2% (inactive). `C[C@H]1COc2c(C3(N)CC3)c(F)cc3c(=O)c(C(=O)O)cn1c23`: the activity change, negative = inhibition is 14.1% (inactive). Under `COc1cc([C@@H]2[C@H]3CO[C@@]4(O)C(=O)[C@@H]2C=C([C@H]2Oc5cc(O)cc(O)c5C(=O)[C@@H]2O)[C@@H]34)ccc1O` stands -0.383% (inactive); under `O=[N+]([O-])c1nccn1CC(O)CN1CCCCC1` (stereo not given), -0.914% (inactive); under `C[C@]12C=CC(=O)C=C1CCC1C2C(=O)C[C@@]2(C)C1CC[C@]2(O)C(=O)CO` (stereo not given in full), -0.495% (inactive). Take `CO[C@H]1/C=C\C=C(/C)C(=O)NC2=CC(=O)C(NCCN(C)C)=C(C[C@@H](C)C[C@H](OC)[C@H](O)[C@@H](C)/C=C(\C)[C@@H]1OC(N)=O)C2=O`: the activity change, negative = inhibition was -69.9% (inactive) and -80.4% (active). Take `C=C[C@]1(C)C[C@@H](OC(=O)CSC2C[C@H]3CC[C@@H](C2)N3C)[C@]2(C)[C@H](C)CC[C@]3(CCC(=O)[C@H]32)[C@@H](C)[C@@H]1O` (stereo not given in full): the activity change, negative = inhibition is -18.6% (inactive). Under `COc1ccc([C@H]2COc3c(ccc(O)c3OC)C2)c(OC)c1O` stands 8.53% (inactive). Regarding `CC(=O)O[C@H]1C[C@@]2(C)[C@@H](C[C@@H](O)C3[C@]2(C)CC[C@H]2[C@H](C)[C@H](O)CC[C@]32C)/C1=C(/CCC=C(C)C)C(=O)O` (stereo not given in full), the activity change, negative = inhibition is -16.8% (inactive) and -21.5% (inactive). For the compound `O=C(O)Cc1ccc2c(c1)C(=O)c1ccccc1CO2`, the activity change, negative = inhibition was 19.3% (inactive). For `Brc1c(Br)c(Br)c2n[nH]nc2c1Br` the value was 5.07% (inactive) and 22.5% (inactive); for `CC(=O)OCC(=O)[C@@]1(O)CCC2C3CCC4=CC(=O)C=CC4(C)C3[C@@H](O)C[C@@]21C` (stereo not given in full), 1.73% (inactive); for `C[N+](C)(C)[C@@H](Cc1c[nH]c(=S)[nH]1)C(=O)O`, 3.37% (inactive).

As for `COc1cc(S(C)=O)ccc1-c1nc2ncccc2[nH]1` (stereo not given), the activity change, negative = inhibition was -7.2% (inactive) and 19.1% (inactive). Under `Cc1cc(-c2cc(O)ccc2Cl)cc2nnc(Nc3ccc(OCCN4CCCC4)cc3)nc12` stands -89.7% (active); under `Cc1ccc(/C=N/NC(=O)c2ccccc2Oc2ccccc2)o1`, 8.19% (inactive).
